Laboratory results: PubChem BioAssay (NCATS)
Where “and” joins values, the source holds several entries; their conditions need not be identical. Equal values may be shown once. Records with an inconclusive call do not appear. Calls of active or inactive are those of the source. Unless noted, the call rests on the fitted dose curve; in most records, active means well fitted curve in the direction sought with a large enough effect; inconclusive means small, poorly fitted or top-dose-only effect, or another doubt; inactive means no such curve, though single readings can be large; an effect the other way counts as inactive or inconclusive.

How the values were obtained:
[1] = biological target: Chromobox protein homolog 1 (Homo sapiens) (UniProt P83916); assay: qHTS Validation Assay for Inhibitors of HP1-beta Chromodomain Interactions with Methylated Histone Tails (AID 488953); further: nearly all actives have a fitted effect of over 50% in size; further: potency means the concentration at half of the fitted maximal effect
Chromobox protein homolog 1 (Homo sapiens), sequence (P83916 whole entry, looked up): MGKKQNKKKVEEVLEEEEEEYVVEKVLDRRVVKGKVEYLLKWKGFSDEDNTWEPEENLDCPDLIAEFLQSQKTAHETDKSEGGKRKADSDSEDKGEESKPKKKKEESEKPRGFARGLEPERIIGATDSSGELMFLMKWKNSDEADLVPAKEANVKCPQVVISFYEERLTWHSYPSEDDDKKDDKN
Procedure, shortened: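 AlphaScreen proximity signal from streptavidin donor and nickel chelate acceptor beads (final 10 ug/mL) after 30 min dark incubation. Compounds had 30 min at room temperature with preformed complex of 50 nM HP1-beta and 50 nM b-H3(1-18)K9me3 in PBS pH 7.4 with 0.01% Tween-20.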

[2] = biological target: D(1A) dopamine receptor (Homo sapiens) (UniProt P21728); assay: HTS Assay for Allosteric Agonists of the Human D1 Dopamine Receptor: Primary Screen for Agonists (AID 488981); further: potency means the concentration at half of the fitted maximal effect; on activation: 0% is about no effect
Procedure, shortened: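 Tetracycline-induced HEK293 Trex D1 cells with forced coupling to calcium, loaded with no-wash calcium dye; kinetic fluorescence read 180 s after compound addition for agonism, then a further 180 s after an EC20 dopamine challenge for potentiation.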

[3] = biological target: ATPase family AAA domain-containing protein 5 (Homo sapiens) (UniProt Q96QE3); assay: Validation screen for small molecules that inhibit ELG1-dependent DNA repair in human embryonic kidney (HEK293T) cells expressing luciferase-tagged ELG1 (AID 493107); further: nearly all actives have a fitted effect of over 70% in size; further: potency means the concentration at half of the fitted maximal effect
ATPase family AAA domain-containing protein 5 (Homo sapiens), sequence (Q96QE3 whole entry, looked up, the tested form may be a part): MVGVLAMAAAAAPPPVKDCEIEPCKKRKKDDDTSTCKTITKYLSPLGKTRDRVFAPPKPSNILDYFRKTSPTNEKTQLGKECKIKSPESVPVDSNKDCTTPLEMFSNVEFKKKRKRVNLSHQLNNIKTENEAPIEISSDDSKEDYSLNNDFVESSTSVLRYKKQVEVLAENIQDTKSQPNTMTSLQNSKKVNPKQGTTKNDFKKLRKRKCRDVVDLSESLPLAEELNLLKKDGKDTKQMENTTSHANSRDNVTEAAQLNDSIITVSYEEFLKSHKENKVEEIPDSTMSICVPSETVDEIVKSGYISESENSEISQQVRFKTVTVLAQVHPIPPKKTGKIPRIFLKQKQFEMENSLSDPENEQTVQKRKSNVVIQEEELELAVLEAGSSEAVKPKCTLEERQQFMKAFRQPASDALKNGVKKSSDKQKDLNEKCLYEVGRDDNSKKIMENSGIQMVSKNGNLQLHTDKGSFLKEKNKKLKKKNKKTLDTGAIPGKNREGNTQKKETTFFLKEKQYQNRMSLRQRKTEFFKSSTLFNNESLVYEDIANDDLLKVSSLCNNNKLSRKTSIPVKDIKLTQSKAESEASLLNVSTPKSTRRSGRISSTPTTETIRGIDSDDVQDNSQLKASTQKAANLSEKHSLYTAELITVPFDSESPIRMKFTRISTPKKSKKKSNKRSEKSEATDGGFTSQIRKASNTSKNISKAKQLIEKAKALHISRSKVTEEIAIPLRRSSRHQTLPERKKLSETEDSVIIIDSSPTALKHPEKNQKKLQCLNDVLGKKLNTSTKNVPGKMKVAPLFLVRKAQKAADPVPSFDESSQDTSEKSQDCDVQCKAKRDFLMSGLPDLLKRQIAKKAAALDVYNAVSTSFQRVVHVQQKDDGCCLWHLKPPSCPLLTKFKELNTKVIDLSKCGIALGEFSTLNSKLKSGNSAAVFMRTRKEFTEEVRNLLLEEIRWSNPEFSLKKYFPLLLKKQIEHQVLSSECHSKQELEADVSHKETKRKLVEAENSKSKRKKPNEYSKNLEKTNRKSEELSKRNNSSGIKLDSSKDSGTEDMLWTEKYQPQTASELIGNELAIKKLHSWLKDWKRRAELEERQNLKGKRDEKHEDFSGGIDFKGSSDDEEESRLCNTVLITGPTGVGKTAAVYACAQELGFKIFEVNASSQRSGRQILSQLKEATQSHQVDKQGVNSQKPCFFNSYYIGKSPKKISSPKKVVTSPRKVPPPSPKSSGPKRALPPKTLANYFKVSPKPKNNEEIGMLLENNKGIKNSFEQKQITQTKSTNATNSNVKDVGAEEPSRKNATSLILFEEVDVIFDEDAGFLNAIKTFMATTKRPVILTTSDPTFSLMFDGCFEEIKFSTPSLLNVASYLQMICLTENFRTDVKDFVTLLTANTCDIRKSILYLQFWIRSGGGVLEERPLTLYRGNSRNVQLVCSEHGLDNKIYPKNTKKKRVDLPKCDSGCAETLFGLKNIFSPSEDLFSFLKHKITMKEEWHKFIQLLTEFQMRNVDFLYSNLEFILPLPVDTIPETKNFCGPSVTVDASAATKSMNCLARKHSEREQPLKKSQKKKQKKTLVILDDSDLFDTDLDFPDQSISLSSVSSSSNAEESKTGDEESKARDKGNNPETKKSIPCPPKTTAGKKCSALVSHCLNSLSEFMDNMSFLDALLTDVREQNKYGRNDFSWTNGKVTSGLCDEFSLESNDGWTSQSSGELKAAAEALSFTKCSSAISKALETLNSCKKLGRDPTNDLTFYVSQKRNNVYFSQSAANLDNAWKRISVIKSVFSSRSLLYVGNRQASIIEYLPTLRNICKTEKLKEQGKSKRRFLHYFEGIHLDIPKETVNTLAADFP
Procedure, shortened: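 Luciferase read-out, ONE-Glo, 30 min at room temperature, follows 16 h co-exposure at 37 C of compound and the DNA-damaging agent 5-fluorouridine. Cells: HEK293T with ELG1-luciferase fusion, 2,000 per well, DMSO as vehicle.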

[4] = biological target: Peptidyl-prolyl cis-trans isomerase NIMA-interacting 1 (Homo sapiens) (UniProt Q13526); assay: qHTS Validation Assay to Find Inhibitors of Pin1 (AID 504536; active means well fitted inhibition curve with a large enough effect in the polarisation, with a control signal flat, not every such curve was filed as active; the % refers to the polarisation; further: potency means the concentration at half of the fitted maximal effect)
Peptidyl-prolyl cis-trans isomerase NIMA-interacting 1 (Homo sapiens), sequence (Q13526 whole entry, looked up): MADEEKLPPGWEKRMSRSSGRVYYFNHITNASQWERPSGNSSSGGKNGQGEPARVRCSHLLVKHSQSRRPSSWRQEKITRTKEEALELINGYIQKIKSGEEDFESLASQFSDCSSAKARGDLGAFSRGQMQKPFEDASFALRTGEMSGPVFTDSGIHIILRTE
Procedure, shortened: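 Fluorescence polarization competition: compounds (titration) displace HiFluor-488-labeled Pin1-1b peptide from Pin1 (0.3 uM final) in pH 7.5 HEPES buffer with DTT, 10 min at room temperature; %Activity normalized to no-enzyme wells, curves fitted.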

[5] = Inducers of the Endoplasmic Reticulum Stress Response (ERSR) in human glioma: Validation (AID 504836); further: 0% is about no effect
Procedure, shortened: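 Stably transfected U87-MG glioma cells carrying a GRP78-based luciferase sensor; 16 h compound incubation. Luminescence end-point read 10 min after Bright-Glo addition at room temperature.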

[6] = biological target: Ubiquitin carboxyl-terminal hydrolase 1 (Homo sapiens) (UniProt O94782); assay: Inhibitors of USP1/UAF1: Pilot qHTS (AID 504865); further: nearly all actives have a fitted effect of over 35% in size; further: potency means the concentration at half of the fitted maximal effect
Procedure, shortened: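 USP1/UAF1 complex at 1 nM preincubated 15 min at room temperature with compound, then Ub-Rho substrate added at 150 nM final. Fluorescence (480/540 nm) read kinetically in 50 mM HEPES pH 7.8, 0.5 mM EDTA, 1 mM TCEP, 0.1 mg/ml BSA, 0.01% Tween-20.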

[7] = qHTS for Inhibitors of ATXN expression: Validation of Cytotoxic Assay (AID 588349); further: potency means the concentration at half of the fitted maximal effect
Procedure, shortened: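 Cytotoxicity counter-screen: ATP-based luminescent viability (CellTiter Glo) after 72 hr exposure of HEK293 cells to a compound titration at 37 degrees C.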

[8] = biological target: Transient receptor potential cation channel subfamily V member 1 (Homo sapiens) (UniProt Q8NER1); assay: HTS Assay for Compounds that Act as Enhancers of the Vanilloid Receptor 1 (AID 488979); further: 0% is about no effect
Transient receptor potential cation channel subfamily V member 1 (Homo sapiens), sequence (Q8NER1 whole entry, looked up): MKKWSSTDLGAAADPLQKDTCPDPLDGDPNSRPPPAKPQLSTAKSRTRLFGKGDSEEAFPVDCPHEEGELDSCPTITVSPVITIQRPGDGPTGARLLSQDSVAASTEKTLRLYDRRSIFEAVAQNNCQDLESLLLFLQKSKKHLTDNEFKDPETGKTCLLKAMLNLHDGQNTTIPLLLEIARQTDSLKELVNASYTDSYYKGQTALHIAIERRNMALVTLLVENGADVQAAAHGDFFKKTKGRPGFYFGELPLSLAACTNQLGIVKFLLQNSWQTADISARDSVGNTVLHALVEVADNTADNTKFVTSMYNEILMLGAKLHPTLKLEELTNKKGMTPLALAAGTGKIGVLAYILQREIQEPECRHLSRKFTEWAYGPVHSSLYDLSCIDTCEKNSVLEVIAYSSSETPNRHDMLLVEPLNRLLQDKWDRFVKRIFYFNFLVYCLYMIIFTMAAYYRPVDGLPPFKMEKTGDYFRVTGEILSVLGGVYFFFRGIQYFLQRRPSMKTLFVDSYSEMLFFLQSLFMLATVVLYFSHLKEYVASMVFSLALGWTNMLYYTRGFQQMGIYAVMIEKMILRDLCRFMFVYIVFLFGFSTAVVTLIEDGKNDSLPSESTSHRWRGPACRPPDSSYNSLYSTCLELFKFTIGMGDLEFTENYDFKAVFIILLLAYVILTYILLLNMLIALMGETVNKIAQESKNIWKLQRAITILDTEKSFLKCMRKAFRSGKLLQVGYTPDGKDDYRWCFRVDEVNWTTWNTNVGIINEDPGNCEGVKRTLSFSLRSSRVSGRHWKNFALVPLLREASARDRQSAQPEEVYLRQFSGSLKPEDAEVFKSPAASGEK
Procedure, shortened: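 TRPV1 cells loaded with Fluo-8 calcium dye; compound added and Ca2+ signal (ex 480/em 520 nm) followed 3 min, then capsaicin at EC20 added and read 2 more min to detect enhancement.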

[9] = biological target: Thyrotropin receptor (Homo sapiens) (UniProt P16473); assay: qHTS Assay for Antagonists of the Thyroid Stimulating Hormone Receptor (AID 488980); further: series mostly up to about 58 µM; 0% is about no effect
Thyrotropin receptor (Homo sapiens), sequence (P16473 whole entry, looked up): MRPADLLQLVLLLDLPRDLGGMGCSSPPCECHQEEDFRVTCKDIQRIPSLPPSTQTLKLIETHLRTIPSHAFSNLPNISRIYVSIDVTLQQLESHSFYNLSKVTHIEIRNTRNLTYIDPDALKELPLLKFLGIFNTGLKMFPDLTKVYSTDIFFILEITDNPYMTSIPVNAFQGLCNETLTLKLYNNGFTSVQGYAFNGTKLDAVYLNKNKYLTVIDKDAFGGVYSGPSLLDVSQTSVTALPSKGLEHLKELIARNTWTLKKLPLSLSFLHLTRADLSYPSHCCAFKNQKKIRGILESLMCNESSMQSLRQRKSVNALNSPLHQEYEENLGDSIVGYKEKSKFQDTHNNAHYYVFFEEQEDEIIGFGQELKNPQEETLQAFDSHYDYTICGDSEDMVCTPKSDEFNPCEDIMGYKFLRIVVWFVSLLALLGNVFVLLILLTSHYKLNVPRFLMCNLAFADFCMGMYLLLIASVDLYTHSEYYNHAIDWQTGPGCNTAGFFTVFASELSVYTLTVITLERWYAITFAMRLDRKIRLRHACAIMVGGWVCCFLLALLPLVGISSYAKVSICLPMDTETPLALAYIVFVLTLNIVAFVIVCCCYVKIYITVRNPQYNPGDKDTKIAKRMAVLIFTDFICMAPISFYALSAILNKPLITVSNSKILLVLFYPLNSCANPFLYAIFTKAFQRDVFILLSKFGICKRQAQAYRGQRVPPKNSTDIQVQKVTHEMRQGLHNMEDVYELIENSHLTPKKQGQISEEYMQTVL
Procedure, shortened: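 TSHR-transfected HEK293 cells (2000/well) in HEPES-buffered HBSS with 70 uM RO 20-1724 were stimulated with 4 nM TSH (EC80, final) in the presence of compound. cAMP was measured by HTRF competition after lysis and 30 min at RT.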

[10] = biological target: D(1A) dopamine receptor (Homo sapiens) (UniProt P21728); assay: HTS Assay for Allosteric Agonists of the Human D1 Dopamine Receptor: Primary Screen for Antagonists (AID 488983);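 further: calcium flux response to an EC80 dopamine challenge measured with no-wash dye; on the % scale 0 is the no-effect control and ±100 the full control effect; nearly all actives have a fitted effect of over 65% in size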
Procedure, shortened: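 Calcium-flux read-out in inducible HEK293 T-REx cells expressing D1, dye-loaded 30–90 min at room temperature. Kinetic reads: 180 s after compound (agonist phase), then 180 s after an EC80 dopamine challenge.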

[11] = Validation screen for small molecules that induce genotoxicity in human embryonic kidney (HEK293T) cells expressing luciferase-tagged ELG1 (AID 493106); further: 0% is about no effect
Procedure, shortened: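 ELG1-luciferase reporter readout (ONE-Glo, 30 min, room temperature) after 16 hr compound treatment at 37 °C of HEK293T cells at 2,000 per well. Rising luminescence flags genotoxic stress.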

[12] = biological target: Thyrotropin-releasing hormone receptor (Homo sapiens) (UniProt P34981); assay: qHTS for Small Molecule Agonists and Allosteric Enhancers of Human TRH Receptor: Validation Screen for Agonists (AID 493127;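 active means calcium activation more than 3 SD above the typical response in the agonist read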;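 further: intracellular calcium rise by fluo-8 fluorescence before TRH EC20 addition; 0% is about no effect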); settings: TRH receptor agonist cell assay; at 2 µM; stronger effect = higher value
Thyrotropin-releasing hormone receptor (Homo sapiens), sequence (P34981 whole entry, looked up): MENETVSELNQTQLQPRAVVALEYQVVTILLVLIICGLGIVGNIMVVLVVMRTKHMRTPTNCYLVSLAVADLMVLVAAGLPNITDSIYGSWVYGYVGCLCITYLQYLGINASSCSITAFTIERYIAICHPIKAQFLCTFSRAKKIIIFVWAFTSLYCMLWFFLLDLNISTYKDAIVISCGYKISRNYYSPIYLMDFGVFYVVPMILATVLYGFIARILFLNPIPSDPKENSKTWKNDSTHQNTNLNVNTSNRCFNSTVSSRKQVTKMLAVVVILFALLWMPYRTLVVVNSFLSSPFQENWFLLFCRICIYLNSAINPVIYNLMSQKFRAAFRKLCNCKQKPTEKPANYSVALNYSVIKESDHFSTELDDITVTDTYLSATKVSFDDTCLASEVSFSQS
Procedure, shortened: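 Compound-evoked intracellular calcium release in fluo-8-loaded TRHR cells, read kinetically on FDSS (Ex 480/Em 530, 1 s/cycle) after 23 nL pintool transfer. Agonist phase preceded 10 nM TRH EC20 addition.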

[13] = qHTS for Inhibitors of Cell Surface uPA Generation: Validation Assay (AID 493164);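 further: RAW 264.7 macrophage cells exposed to compound for 18 h; 0% is about no effect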
Procedure, shortened: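 ATP-Lite luminescence read-out: ATP remains high when uPA activity-dependent LF translocation into the cytoplasm is blocked. RAW 264.7 cells, 18 h compound exposure at 37 C; 7-point titration, 2.45 nM to 38.3 uM final.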

[14] = biological target: Galactokinase (Homo sapiens) (UniProt P51570); assay: qHTS Validation Assay for Inhibitors of Human Galactokinase (GALK) (AID 493189); further: 0% is about no effect
Galactokinase (Homo sapiens), sequence (P51570 whole entry, looked up): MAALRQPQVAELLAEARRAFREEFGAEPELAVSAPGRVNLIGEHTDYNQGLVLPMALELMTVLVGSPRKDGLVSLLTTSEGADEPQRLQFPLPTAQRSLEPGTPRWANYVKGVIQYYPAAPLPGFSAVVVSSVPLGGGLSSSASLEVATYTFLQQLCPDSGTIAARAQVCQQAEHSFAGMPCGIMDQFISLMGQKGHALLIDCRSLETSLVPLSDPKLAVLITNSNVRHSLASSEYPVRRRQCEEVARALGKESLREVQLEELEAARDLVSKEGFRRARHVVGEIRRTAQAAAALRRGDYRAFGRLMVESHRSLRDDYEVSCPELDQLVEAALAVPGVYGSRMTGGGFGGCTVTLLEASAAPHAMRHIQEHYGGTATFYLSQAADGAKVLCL
Procedure, shortened: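 GALK (5 nM) with 35 uM ATP and 100 uM galactose in HEPES pH 8.0 with MgCl2, NaCl, DTT and BSA. Reaction ran 1 h at room temperature. Residual ATP read by Kinase-Glo Plus luminescence.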

[15] = biological target: Phosphoglycerate kinase, glycosomal (Trypanosoma brucei brucei) (UniProt P07378); assay: qHTS Validation Assay to Find Inhibitors of Phosphoglycerate Kinase (AID 504547);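 further: control wells lack PGK and mark full inhibition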
Phosphoglycerate kinase, glycosomal (Trypanosoma brucei brucei), sequence (P07378 whole entry, looked up): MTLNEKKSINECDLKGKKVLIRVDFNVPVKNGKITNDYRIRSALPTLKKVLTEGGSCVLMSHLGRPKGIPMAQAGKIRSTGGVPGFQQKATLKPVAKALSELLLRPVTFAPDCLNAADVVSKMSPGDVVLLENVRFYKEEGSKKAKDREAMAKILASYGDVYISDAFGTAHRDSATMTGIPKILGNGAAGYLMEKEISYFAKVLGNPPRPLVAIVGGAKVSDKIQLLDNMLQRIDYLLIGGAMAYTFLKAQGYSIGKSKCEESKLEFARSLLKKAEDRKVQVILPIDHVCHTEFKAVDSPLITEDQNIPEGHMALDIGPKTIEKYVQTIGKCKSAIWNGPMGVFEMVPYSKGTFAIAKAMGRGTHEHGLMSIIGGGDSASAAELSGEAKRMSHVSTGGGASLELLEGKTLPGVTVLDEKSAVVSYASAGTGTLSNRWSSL
Procedure, shortened: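 Compounds are pinned into the substrate/PGK mixture, and GAPDH (100nM final) is added to start the reaction by producing 1,3-BPG. After 60 minutes at room temperature, Kinase-Glo Plus is added and luminescence is measured 10 minutes later.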

[16] = biological target: phosphoglycerate mutase (Leishmania major) (UniProt Q4Q090); assay: qHTS Validation Assay to Find Inhibitors of Phosphoglycerate Mutase (AID 504548); further: series mostly up to about 58 µM; on the % scale 0 is the no-effect control and ±100 the full control effect
Procedure, shortened: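 Lm PGAM 1.25nM final; 100 mM TEA pH 7.6, 5 mM MgCl2, 0.01% Tween-20; 45 min RT; Kinase-GloPlus, 10 min; end-point luminescence. Enzyme-free wells as negative controls.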

[17] = biological target: DNA dC->dU-editing enzyme APOBEC-3G (Homo sapiens) (UniProt Q9HC16); assay: qHTS for inhibitors of Vif-A3G interactions: Validation (AID 588379); further: 0% is about no effect
Procedure, shortened: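 Yellow fluorescence (Ex 488, Em 500-530) of Vif-coexpressing HeLa A3G-eYFP cells, scanned by Acumen cytometer, reports blocked A3G degradation. Cells plated at 700/well overnight at 37 deg C before compound addition, then a further overnight compound incubation at 37 deg C.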

[18] = biological target: ATP-dependent 6-phosphofructokinase (Trypanosoma brucei brucei) (UniProt O15648); assay: qHTS Assay to Find Inhibitors of T. brucei phosphofructokinase: hit validation (AID 492961); further: series mostly up to about 51 µM; on the % scale 0 is the no-effect control and ±100 the full control effect
Procedure, shortened: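 Luminescence from ADP-Glo reports ADP generated as T. brucei PFK (1.25 nM) phosphorylates 0.5 mM fructose-6-phosphate using 0.1 mM ATP. Reactions ran 45 min at room temperature, pH 8.0.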

[19] = Nrf2 qHTS screen for inhibitors: Validation (AID 493153; active means well fitted inhibition curve with a large enough effect in the main read-out, with a control signal flat, not every such curve was filed as active; further: potency means the concentration at half of the fitted maximal effect); settings: Potency: luciferase luminescence; viability change: measured here: cytotoxicity max response
Procedure, shortened: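 Concentration-response on A549 ARE_Fluc reporter cells exposed 18-24 h at 37 C, 5% CO2. Cytotoxicity read first by CellTiter-Fluor fluorescence (Ex 405/Em 525), then Nrf2 inhibition by BugLite luminescence after 15 min.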

[20] = Validation screen for small molecules that induce DNA re-replication in SW480 colon adenocarcinoma cells (AID 504364); further: 0% is about no effect
Procedure, shortened: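 Image-based DNA content read-out: Hoechst stain 40 min, total nuclear fluorescence intensity (ex 405 nm, em 500-530 nm) after 48 h compound exposure of 250 SW480 cells/well at 37 C, 5% CO2, versus DMSO vehicle.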

Cc1cc2c(C(C)C)c(O)c(O)c(C=O)c2c(O)c1-c1c(C)cc2c(C(C)C)c(O)c(O)c(C=O)c2c1O
inactive: outcome [5]
active: Potency [1] 10 µM | Potency [2] 22.4 µM | Potency [3] 8.2 µM | Potency [4] 9.53 µM | Potency [6] 22.4 µM and 31.6 µM and 10 µM | Potency [7] 10 µM

Fc1ccc(C(OCCN2CCN(CCCc3ccccc3)CC2)c2ccc(F)cc2)cc1
inactive: outcome [8] | outcome [9] | Potency [2] | Potency [10] | Potency [11] | activation [12] -5.62% | outcome [13] | outcome [14] | Potency [4] | Potency [15] | outcome [16] | outcome [5] | outcome [17]
active: Potency [1] 39.8 µM | Potency [3] 23.1 µM | Potency [7] 35.5 µM

NN=C(N)N
inactive: Potency [1] | outcome [8] | Potency [2] | Potency [10] | outcome [18] | Potency [11] | Potency [3] | Potency [19] | outcome [13] | outcome [14] | Potency [20] | Potency [4] | Potency [15] | outcome [16] | outcome [5] | Potency [6] | Potency [7] | outcome [17]
4.74% and 3.63%: viability change [19]

Cc1ccc(S(=O)(=O)N[C@@H](CCCCN)C(=O)CCl)cc1
active: Potency [6] 50.1 µM and 39.8 µM
inactive: Potency [1] | outcome [8] | outcome [9] | Potency [2] | Potency [10] | Potency [11] | activation [12] -0.625% | Potency [19] | outcome [14] | Potency [20] | Potency [4] | Potency [15] | outcome [16] | outcome [5]
-2.81%: viability change [19]

CC(O)(CS(=O)(=O)c1ccc(F)cc1)C(=O)Nc1ccc(C#N)c(C(F)(F)F)c1 (stereo not drawn)
-8.54%: viability change [19]
inactive: Potency [1] | Potency [2] | Potency [10] | Potency [11] | Potency [3] | Potency [19] | outcome [13] | Potency [4] | Potency [15] | outcome [16] | outcome [5] | Potency [6] | Potency [7]

CC(CCc1ccccc1)NC(C)C(O)c1ccc(O)cc1 (stereo not drawn)
inactive: Potency [1] | outcome [9] | Potency [2] | Potency [11] | Potency [3] | Potency [19] | outcome [13] | outcome [14] | Potency [20] | Potency [4] | Potency [15] | outcome [16] | outcome [5] | Potency [6]
-10.8%: viability change [19]

OCCN1CCN(CCCN2c3ccccc3Sc3ccc(C(F)(F)F)cc32)CC1
inactive: outcome [5]
active: Potency [1] 0.006 µM | Potency [6] 56.2 µM

NCC(CC(=O)O)c1ccc(Cl)cc1 (stereo not drawn)
inactive: Potency [1] | outcome [8] | outcome [9] | Potency [2] | Potency [10] | Potency [11] | activation [12] 0.125% | outcome [13] | outcome [14] | Potency [20] | Potency [4] | Potency [15] | outcome [16] | outcome [5] | Potency [6] | Potency [7]
active: Potency [19] 9.2 µM
12.6%: viability change [19]
